HEK293 tox = kills HEK 293 cells; HEK 293 viability, ATP luminescence (CellTiter-Glo), 48-72 h; Potency, µM (titrated, usually from 115 µM), actives largely listed as inhibitors; 94,000 compounds, 6.6% hits; AID 1345083; also: nearly all actives have a fitted effect of over 60% in size
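Viability of HEK 293 cells, plated at 250 cells/well, was judged by cellular ATP after compound treatment for 48 or 72 hr. Luminescence was imaged 10 min after CellTiter-Glo addition at room temperature.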
Luciferase inh = inhibitors of firefly (Photinus pyralis) luciferase | Potency, µM (highest dose often 115 µM), hits mostly inhibitors | 76,000 compounds, 2.5% hits | purified P. pyralis luciferase, luminescence, biochemical | P08659 | AID 1347043; also: nearly all actives have a fitted effect of over 65% in size
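Purified P. pyralis luciferase (10nM final) in 50mM Tris acetate pH 7.5, 10mM Mg acetate, 0.01% Tween-20, 0.05% BSA with 10uM D-luciferin and 10uM ATP. Compounds titrated qHTS. Luminescence imaged on CCD.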
SNCA viab count = counter-screen for SNCA expression inhibitors: cell viability; 150,000 compounds, 0.12% hits; Potency, µM (series often up to 57.1 µM), most hits filed as cytotoxic; HEK-293-SNCA-luc viability, GF-AFC fluorescence, 24 h; also: nearly all actives have a fitted effect of over 30% in size
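HEK-293-SNCA-luc cells (1500/well) plated 24 h, then exposed 24 h to a dilution series; GF-AFC added 30 min at 37C, fluorescence 405/540 nm; normalised to medium-only and DMSO wells, Hill fit.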
SNCA expr inh = SNCA gene expression inhibition. HEK-293 SNCA-luciferase knock-in, luminescence, 24 h. 140,000 compounds, 0.17% hits. AID 1671194. Potency, µM (top dose mostly 57.2 µM), hits mostly inhibitors; also: nearly all actives have a fitted effect of over 45% in size
IP6K1 inh = IP6K1 kinase inhibition; Q92551; IP6K1 kinase, ADP-Glo luminescence, 2 h; stronger effect = lower value; activity change, % (series mostly up to about 58 µM); 140,000 compounds, 0.81% hits; AID 1645851; in the data active = activity change below about -25%
Target sequence (Q92551 whole entry, looked up): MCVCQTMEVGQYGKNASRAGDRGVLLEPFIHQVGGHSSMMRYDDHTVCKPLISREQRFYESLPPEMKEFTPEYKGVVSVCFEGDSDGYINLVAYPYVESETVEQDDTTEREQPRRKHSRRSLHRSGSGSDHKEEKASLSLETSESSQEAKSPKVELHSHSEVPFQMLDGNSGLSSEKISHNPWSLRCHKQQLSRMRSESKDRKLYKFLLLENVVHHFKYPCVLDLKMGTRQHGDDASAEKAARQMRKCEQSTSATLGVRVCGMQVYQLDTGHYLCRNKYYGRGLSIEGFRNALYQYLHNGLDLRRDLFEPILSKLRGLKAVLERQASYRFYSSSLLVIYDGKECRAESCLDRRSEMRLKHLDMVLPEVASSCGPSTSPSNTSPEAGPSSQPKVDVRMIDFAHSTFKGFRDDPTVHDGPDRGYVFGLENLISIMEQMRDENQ
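ADP-Glo luminescence measures ADP made by human IP6K1 during a 2 h RT reaction with ATP/IP6 (mix at 1.3 mM/130 uM); top library doses 57.5 and 19.1 uM final.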
NIH3T3 tox = NIH 3T3 cell cytotoxicity | NIH 3T3 viability, CellTiter-Glo ATP luminescence, 48-72 h | Potency, µM (titrated, usually from 96.7 µM), most hits filed as inhibitors | 94,000 compounds, 4.3% hits; also: nearly all actives have a fitted effect of over 55% in size
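Mouse fibroblast NIH 3T3 cells, 400 per well, received compound via pintool and were incubated for 48 or 72 hr prior to CellTiter-Glo ATP luminescence measurement.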
Numbers stand for hits; 0 = inactive; ? = inconclusive; - = no result given; [ ] = dose if it differs, or a comment. In the library only some 7.3% were active in any assay of this set; here they are far more common. Unless noted, calls follow the shape of the dose curve; as a rule, active = well fitted curve in the direction sought with a large enough effect; inconclusive = small, poorly fitted or top-dose-only effect, or another doubt; inactive = no such curve, though single readings can be large; an effect the other way counts as inactive or inconclusive.

SMILES | HEK293 tox | Luciferase inh | SNCA viab count | SNCA expr inh | IP6K1 inh | NIH3T3 tox
CCOc1ccccc1NC(=O)Cn1c(=O)c(-c2noc(CC)n2)c2n(c1=O)CCCC2 | 0 | 0 | 0 | 0 | 0 | 0
Cc1ccc(C2Cn3nnc(C(=O)N4CCC(C(=O)NC(C)c5ccc(F)cc5)CC4)c3CO2)cc1 (configuration not stated) | ? | 35.5µM | 0 | 0 | 0 | ?
CN1C[C@H](C(=O)Nc2cccc(F)c2)C[C@H]1c1cccc(C(F)(F)F)c1 | 63.1µM | 0 | ? | ? | 0 | 50.1µM
O=c1[nH]c(C2CCCN(Cc3ccc(F)cc3)C2)nn1-c1ccccc1 (configuration not stated) | 0 | 0 | 0 | 0 | 0 | 0
O=C(NCc1cccc(F)c1)C1CCc2sc(C(=O)N3CCCCC3)cc2C1 (configuration not stated) | ? | 0 | ? | 0 | 0 | ?
Cc1cc(=O)n(CC(=O)Nc2ccc(C(C)C)cc2)c(N2CCc3ccccc3C2)n1 | ? | 0 | 0 | 0 | 0 | 25µM
CNC(=O)CCn1ncc2cc(OCc3ccccc3-c3c(Cl)cccc3OC)ccc21 | ? | 0 | 0 | 0 | 0 | ?
O=C1N(CCc2ccccc2)CCOC12CCN(Cc1ccc(F)c(Cl)c1)CC2 | 79.4µM | 0 | ? | ? | 0 | 44.7µM
COc1ccc(C(=O)N[C@@H]2CN(C(=O)Nc3ccccc3)CCC[C@H]2O)cc1 | ? | 0 | 0 | 0 | 0 | ?
Cc1ccc(C2NC(=O)N(CC(=O)Nc3ccc(F)c(F)c3)C3=C2C(=O)OC3)cc1 (configuration not stated) | 20µM | 0 | 0 | ? | 0 | ?
COc1ccc(NC(=O)N2CCc3c(C(=O)NCCCN(C)C)cccc32)cc1 | 0 | 35µM | 0 | ? | 0 | 0
OCC1CN(Cc2ccc(Br)cc2)CC12CCNCC2 (configuration not stated) | 40µM | 0 | 0[12.5 µM] | ? | 0 | 40µM
COCCCn1c(C)cnc1CC1CCN(C(=O)NC2CCCCC2)CC1 | 0 | 0 | 0 | 0 | 0 | 0
COc1ccc(/C=C/CN2CCC(CCC(=O)Nc3ccccc3Cl)CC2)cc1 | ? | 0 | 0 | 0 | 0 | 79µM
CN1CCCC2(C1)CN(Cc1cccnc1)c1ccc(C(=O)NCC3CCCCC3)cc12 (configuration not stated) | 89µM | 0 | 0 | ? | 0 | 35µM
C[C@]1(CO)C2CC[C@@H](O)[C@@H](CC(=O)NCc3cccs3)[C@]2(C)CC[C@H]1OC(=O)NC1CCCCC1 (some centres not stated) | ? | 0 | 0 | 0 | 0 | ?
COc1cccc(Nc2ncc3c(n2)C(C)(C(=O)Nc2nc(C)cs2)CC3)c1 (configuration not stated) | 50µM | 0 | 0 | 0 | 0 | ?
Cc1noc(C)c1S(=O)(=O)N1CCC(C(=O)N2CCC(CCOc3ccc(F)cc3)C2)CC1 (configuration not stated) | ? | 0 | 0 | 0 | 0 | ?
OCC1CN(c2ncccn2)CC12CCN(Cc1c[nH]c3ccccc13)CC2 (configuration not stated) | 0 | 0 | 0 | 0 | 0 | 0
Cc1ccccc1-c1cnc2n[nH]c(-c3ccc4c(c3)OCO4)c2n1 | 44.7µM | 0 | 0 | ? | 0 | 25.1µM
O=C(NCCc1ccc(Cl)cc1)c1ccc2nnc(-c3ccc(OC(F)(F)F)cc3)n2c1 | 79µM | - | 0 | 0 | 0 | 0
COc1ccc(OC)c(NC(=O)Cn2c(-c3ccc(Cl)cc3)nc(C)c(CCO)c2=O)c1 | 0 | 0 | 0 | 0 | 0 | 0
O=C(NCc1cccc(F)c1)c1nc2c(o1)CCN(CCCc1ccccc1)CC2 | ? | 0 | 0 | 0 | 0 | 89µM
CCN1c2cc(C(=O)NCc3cccc(C(F)(F)F)c3)ccc2C(=O)N2CCCCCC21 (configuration not stated) | 18µM | 0 | 0[12.5 µM] | 0 | 0 | ?
Cc1ccccc1-c1nccc2c(=O)cc(-c3cccnc3)oc12 | 112µM | 0 | 0 | 0 | 0 | 25.1µM
SMILES | HEK293 tox | Luciferase inh | SNCA viab count | SNCA expr inh | IP6K1 inh | NIH3T3 tox
Cc1ccc(-c2cn3c(n2)CO[C@@H](CNC(=O)c2ccc(Cl)cc2)C3)cc1 | ? | 39.8µM | 0 | 0 | 0 | ?
COC(=O)[C@@H]1Cc2c([nH]c3ccccc23)[C@H]2C[C@@H](NCCN3CCOCC3)C[C@@H](c3ccc(F)c(F)c3)N21 | ? | 0 | ? | 0 | 0 | 28.2µM
O=c1n(-c2ccc([N+](=O)[O-])cc2)nc2n1CCN(Cc1ccsc1)C2 | 39.8µM | ? | ? | 0 | 0 | ?
c1coc(-c2nnc([C@H]3CCN(Cc4cccs4)C3)o2)c1 | 0 | 71µM | 0 | 0 | 0 | 0
CCCc1ncncc1C(=O)N1CCc2onc(-c3ccccc3F)c2C1 | 0 | 0 | 0 | 0 | 0 | 0
O=C(NCc1ccc(C(F)(F)F)cc1)c1cc(Br)cn2ccnc12 | ? | 0 | ? | 0 | 0 | 0
O=C(NCCc1ccc(Cl)cc1)C1CCCCN1Cc1ccc(-c2ccsc2)cc1 (configuration not stated) | 40µM | - | 0 | 0 | 0 | 25µM
O=C1c2c(nc(COc3ccc(F)cc3)n2Cc2ccccc2)NCCN1CCOc1ccccc1 | ? | 0 | 0 | 0 | 0 | ?
CN(C)c1cccc(-c2nccc3c(=O)cc(-c4cn[nH]c4)oc23)c1 | ? | 0 | 0 | 0 | 0 | ?
COc1ccc(OC)c(C(O)Cn2ccn3nc(-c4cccs4)cc3c2=O)c1 (configuration not stated) | 35µM | 0 | ? | 0 | 0 | ?
COc1ccccc1CN1CCc2nc(C(=O)N3CCOCC3)oc2CC1 | 100µM | 0 | 0 | 0 | 0 | ?
CCc1nc2c(c(-c3ccc(Cl)cc3)n1)CN(C(=O)CCl)CC2 | ? | 0 | ? | ? | 0 | 22µM
CCOc1ccccc1NC(=O)Cn1c(-c2ccccc2)nc(C)c(CCO)c1=O | 0 | 0 | 0 | 0 | 0 | 0
NC(=O)c1cccc(CN2CCCC3(Cc4ccccc4N(C(=O)C4CCCC4)C3)C2)c1 (configuration not stated) | ? | - | 0 | 0 | 0 | 0
Cc1cc(C)c2c(CC(=O)Nc3ccc(S(=O)(=O)N4CCCCC4)cc3)coc2c1 | - | - | 0 | 22.4µM | 0 | -
CC(C)C[C@@H]1N[C@H](C(=O)NCc2ccncc2)Cc2cn(Cc3ccncc3)c3cccc1c23 | 50.1µM | 0 | 0 | 0 | 0 | ?
O=C(NCc1ccccc1F)c1ccc2c(c1)CN(Cc1ccncc1F)CCO2 | 45µM | - | 0 | 0 | 0 | ?
COc1ccccc1CN1CCc2nc(C(=O)Nc3ccc(Cl)cc3)oc2CC1 | 28µM | 0 | ? | ? | 0 | 50µM
COc1ccc(CN2CCc3nc(C(=O)Nc4ccccc4)oc3CC2)cc1 | ? | 20µM | 0 | 0 | 0 | ?
Cc1ccsc1C(=O)N1CCC2(CCCCO2)CC1 | ? | 0 | 0 | 0 | 0 | 0
O=C(C1CCCN1Cc1ccc(-c2cncnc2)cc1)N1CCCC1 (configuration not stated) | 0 | - | 0 | 0 | 0 | 0
CC1=C[C@@H](CNS(=O)(=O)c2ccc(C#N)cc2)[C@H](C(C)C)C[C@H]1Cc1nnc(-c2ccncc2)o1 | ? | 0 | 0 | 0 | 0 | ?
CN1CCC(Oc2ncccc2C(=O)N(C)C)C1 (configuration not stated) | 0 | 0 | 0 | 0 | 0 | 0

Assay outcomes as filed in PubChem BioAssay.
